Measurements reported in PubChem BioAssay AID1159580 (chemical genetic matrix, 2015).
Where “and” joins values, the source holds several entries; their conditions need not be identical. Equal values may be shown once. The whole screen tested about 5,500 compounds, of which about 2,000 (36%) were called active. Inconclusive results (about 18%) are left out. Rule as the data show it: active = normalized growth mostly below about 0.91 (no sharp cut-off); inconclusive = no clear call, values can overlap the other calls; inactive = mostly above about 0.92. Some of the results follow.

Assay: chemical genetic growth profiling, strain panel (AID 1159580);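 also: tested at 20 µM; growth read once vehicle control cultures reached saturation at 30 °C; 1 = growth at the plate median or of vehicle wells; lower values mean less growth of the strain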
Conditions: S. cerevisiae deletion strains, growth OD

Measured: normalized growth

CN1C2CCC1CC(OC(c1ccccc1)c1ccccc1N)C2 (stereo unspecified)
inactive: locus YAL013W, strain DEP1, active compounds read low 0.993 | locus YAL021C, strain ccr4, active compounds read low 0.985 | locus YAL026C, strain drs2, active compounds read low 1.01 | locus YAL030W, strain snc1, active compounds read low 0.994 | locus YAL040C, strain CLN3, active compounds read low 1.01 | locus YBL061C, strain skt5, active compounds read low 0.995 | locus YBR009C, strain hhf1, active compounds read low 0.998 | locus YBR021W, strain FUR4, active compounds read low 0.993 | locus YBR023C, strain chs3, active compounds read low 0.989 | locus YBR171W, strain sec66, active compounds read low 1 | locus YBR229C, strain ROT2, active compounds read low 0.998 | locus YBR231C, strain swc5, active compounds read low 1 | locus YBR279W, strain paf1, active compounds read low 1 | locus YCL011C, strain gbp2, active compounds read low 1 | locus YCL016C, strain dcc1, active compounds read low 0.994 | locus YCL029C, strain bik1, active compounds read low 1.03 | locus YCL061C, strain MRC1 (second series), active compounds read low 1 | locus YCL061C, strain MRC1, active compounds read low 0.997 | locus YCL069W, strain vba3, active compounds read low 1 | locus YCR088W, strain abp1, active compounds read low 0.997 | locus YDL005C, strain med2, active compounds read low 0.99 | locus YDL035C, strain GPR1, active compounds read low 1.01 | locus YDL040C, strain nat1, active compounds read low 0.991 | locus YDL074C, strain BRE1, active compounds read low 1 | locus YDL101C, strain DUN1, active compounds read low 1.01 | locus YDL134C, strain PPH21, active compounds read low 1.01 | locus YDL185W, strain tfp1, active compounds read low 1.01 | locus YDL192W, strain arf1, active compounds read low 1.02 | locus YDR001C, strain nth1, active compounds read low 1.01 | locus YDR069C, strain doa4, active compounds read low 1 | locus YDR101C, strain arx1, active compounds read low 1.01 | locus YDR137W, strain rgp1, active compounds read low 0.98 | locus YDR150W, strain NUM1, active compounds read low 1.01 | locus YDR159W, strain sac3, active compounds read low 1 | locus YDR162C, strain NBP2, active compounds read low 1 | locus YDR195W, strain ref2 0.976 | locus YDR297W, strain sur2, active compounds read low 1.01 | locus YDR318W, strain mcm21, active compounds read low 1.01 | locus YDR334W, strain swr1, active compounds read low 1 | locus YDR335W, strain msn5, active compounds read low 0.996 | locus YDR363W, strain ESC2, active compounds read low 0.962 | locus YDR388W, active compounds read low 1.01 | locus YDR392W, strain spt3, active compounds read low 1.01 | locus YDR502C, strain sam2, active compounds read low 1.01 | locus YEL003W, strain gim4, active compounds read low 1.01 | locus YEL037C, strain rad23, active compounds read low 1 | locus YEL061C, strain CIN8 (second series), active compounds read low 1.03 | locus YEL061C, strain CIN8, active compounds read low 1 | locus YER002W, strain NOP16, active compounds read low 1 | locus YER015W, strain faa2, active compounds read low 0.987 | locus YER016W, strain bim1, active compounds read low 0.991 | locus YER110C, active compounds read low 1.01 | locus YER111C, strain swi4, active compounds read low 0.989 | locus YER155C, strain BEM2 (second series), active compounds read low 0.988 | locus YER155C, strain BEM2, active compounds read low 0.996 | locus YER167W, strain BCK2, active compounds read low 1.02 | locus YFR010W, strain ubp6, active compounds read low 0.996 | locus YGL078C, strain dbp3, active compounds read low 1.01 | locus YGL086W, strain mad1, active compounds read low 1.01 | locus YGL167C, strain pmr1, active compounds read low 0.999 | locus YGL173C, strain kem1, active compounds read low 0.999 | locus YGL227W, strain vid30, active compounds read low 0.991 | locus YGL240W, strain doc1, active compounds read low 0.997 | locus YGL248W, strain PDE1, active compounds read low 1.01 | locus YGL253W, strain hxk2, active compounds read low 0.998 | locus YGR078C, strain PAC10, active compounds read low 1.01 | locus YGR135W, strain pre9, active compounds read low 1.01 | locus YGR229C, strain SMI1, active compounds read low 0.992 | locus YGR252W, strain gcn5, active compounds read low 1 | locus YHR013C, strain ard1, active compounds read low 0.979 | locus YHR027C, strain rpn1, active compounds read low 0.999 | locus YHR030C, strain SLT2, active compounds read low 1.01 and 0.978 | locus YHR079C, strain IRE1 (second series), active compounds read low 1.01 | locus YHR079C, strain IRE1, active compounds read low 0.991 | locus YHR094C, strain hxt1, active compounds read low 1.01 | locus YHR129C, strain ARP1, active compounds read low 1.01 | locus YHR142W, strain chs7, active compounds read low 1 | locus YHR200W, strain rpn10, active compounds read low 1.02 | locus YIL066C, strain RNR3, active compounds read low 0.994 | locus YIL073C, strain SPO22, active compounds read low 1.05 | locus YIL125W, strain kgd1, active compounds read low 1 | locus YIR030C, strain dcg1, active compounds read low 1.01 | locus YJL092W, strain hpr5, active compounds read low 1.01 | locus YJL095W, strain BCK1 (second series), active compounds read low 1.01 | locus YJL095W, strain BCK1, active compounds read low 1 and 0.969 | locus YJL115W, strain asf1, active compounds read low 0.997 | locus YJL129C, strain trk1, active compounds read low 1.01 | locus YJL134W, strain LCB3, active compounds read low 1.01 | locus YJL154C, strain vps35, active compounds read low 1 | locus YJL164C, strain tpk1, active compounds read low 1 | locus YJL166W, strain qcr8, active compounds read low 1.02 | locus YJL168C, strain set2, active compounds read low 1.01 | locus YJL187C, strain SWE1 (second series), active compounds read low 1.01 | locus YJL187C, strain SWE1, active compounds read low 0.998 | locus YJR043C, strain POL32, active compounds read low 1.02 | locus YJR066W, strain TOR1, active compounds read low 0.926
